# From the supplement of paper PMC9254222
# In all, about 1,100 compounds were measured (“Renilla luciferase signal (cell health) relative to plate median”: median about 0.97, highest 2% from about 1.6 on). This is one part of a sample in which the highest values are shown more often than they occur.
# Tested on: HEK293T (UBE3A T485A transfected, BAR Wnt reporter)
# Assay: Renilla luciferase signal (cell health) relative to plate median (fold (linear ratio)); higher = higher Renilla signal
# Conditions: 24 h
# Method in brief: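 HEK293T cells were seeded at 4500 cells/well in white 384-well plates and grown in DMEM with 10% FBS at 37°C and 5% CO2. The cells were transfected using Fugene 6 with a BAR firefly luciferase Wnt reporter, TK-Renilla and an expression plasmid, and four hours later robots added the chemicals at 0.01–100 uM for 24 h before a Dual-Glo luciferase readout. Wnt activity was taken as the firefly/Renilla ratio and cell health as raw Renilla, each median-centred per plate. Values are averages of four biological replicates.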
SMILES,Renilla luciferase signal (concentration: 0.1 uM),Renilla luciferase signal (concentration: 1 uM),Renilla luciferase signal (concentration: 10 uM),Renilla luciferase signal (concentration: 100 uM),Renilla luciferase signal (concentration: 0.01 uM)
CCOc1ccc2c(c1)C(C)=CC(C)(C)N2 [Ethoxyquin],1,1.01,0.86,0.0339,–
COc1cc(C=O)ccc1O [4-Hydroxy-3-methoxybenzaldehyde],0.805,0.833,0.848,0.902,–
CC(=O)O[C@]1(C(C)=O)CC[C@H]2[C@@H]3C=C(Cl)C4=CC(=O)[C@@H]5C[C@@H]5[C@]4(C)[C@H]3CC[C@@]21C [Cyproterone acetate],1.06,0.965,0.849,0.603,–
CC(C)CC(C=O)NC(=O)C(CC(C)C)NC(=O)C(CC(C)C)NC(=O)OCc1ccccc1 (stereo not given),0.675,0.0628,0.00775,0.00453,0.694
O=C(O)c1cccc(N(Cc2cccnc2)c2ccc(OC(F)F)c(OC(F)F)c2)c1,1.15,1.14,1.24,0.322,–
NC(=O)c1nc(-c2cccc(-c3cc(F)ccc3OCC(F)(F)C(F)(F)F)c2)n[n-]1.O.[K+],0.946,0.78,0.498,0.0369,–
CCCCCCCCCCCCCCCCOS(=O)(=O)[O-].[Na+] [Sodium hexyldecyl sulfate],1.11,1.05,1.11,0.434,–
"CC(C)c1cccc(C(C)C)c1 [1,3-Diisopropylbenzene]",1.12,1.28,1.17,1.7,–
CCOCCOCCOCCO [2-[2-(2-Ethoxyethoxy)ethoxy]ethanol],0.893,0.862,0.833,0.954,–
O=c1ccn(C2OC(COP(=O)(O)OP(=O)(O)OP(=O)(O)O)C(O)C2O)c(=O)[nH]1 (stereo not given),0.813,0.949,0.922,2.08,0.681
Cc1ccc2oc(CN(Cc3ccccc3)C(=O)Nc3c(F)cc(F)cc3F)c(-c3ccc(Cl)cc3)c2c1,0.953,0.858,0.846,0.482,–
CN(Cc1cnc2nc(N)nc(N)c2n1)c1ccc(C(=O)N[C@@H](CCC(=O)O)C(=O)O)cc1 [Methotrexate],0.13,0.0382,0.0865,0.087,–
COC(=O)CSc1cc(/N=c2\sc(=O)n3n2CCCC3)c(F)cc1Cl [Fluthiacet-methyl],0.995,1.1,1,1.21,1.03
